Experimental data from PMC7862700, “An all-to-all approach to the identification of sequence-specific readers for epigenetic DNA modifications on cytosine”.

Columns and labels:
Assay in all cases: DAPPL (digital affinity profiling via proximity ligation, sequencing); 10 mM Tris-HCl pH 7.5, 50 mM NaCl, 1 mM DTT, 4% glycerol, room temperature, 30 min; GST-TFs on glutathione beads, 16-mer random dsDNA library, 0.1% formaldehyde crosslink after washing; high values mean tight binding
Settings in all cases: protein: recombinant; tags: N-terminal GST; dsDNA, one strand shown
FLI1 = target: T1, FLI1 (Homo sapiens, UniProt Q01543 1-452)
T1 sequence: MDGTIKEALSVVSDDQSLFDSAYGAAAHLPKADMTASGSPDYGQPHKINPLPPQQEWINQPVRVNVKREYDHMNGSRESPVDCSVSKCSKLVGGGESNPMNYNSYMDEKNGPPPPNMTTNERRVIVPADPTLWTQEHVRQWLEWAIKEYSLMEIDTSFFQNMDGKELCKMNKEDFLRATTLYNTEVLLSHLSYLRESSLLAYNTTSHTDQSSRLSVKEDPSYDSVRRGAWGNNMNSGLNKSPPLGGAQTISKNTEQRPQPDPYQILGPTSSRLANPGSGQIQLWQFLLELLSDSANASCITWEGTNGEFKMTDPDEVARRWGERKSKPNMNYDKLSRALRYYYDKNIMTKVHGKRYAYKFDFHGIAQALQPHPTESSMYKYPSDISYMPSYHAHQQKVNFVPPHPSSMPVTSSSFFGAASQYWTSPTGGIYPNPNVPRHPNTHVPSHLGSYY
In short: (§1)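 GST fusions of human transcription factors were expressed in yeast and captured with glutathione beads. Once given DNA barcodes and pooled alongside a tag-only sample, they were incubated for 30 min at room temperature with 200 nmole of a random double-stranded 16-mer DNA library in Tris/NaCl/DTT/glycerol buffer, then washed, crosslinked (0.1% formaldehyde), proximity-ligated, PCR-amplified and sequenced on an Illumina NextSeq500. The binding signal of each hexamer is its read frequency for a factor divided by its frequency for the tag-only sample.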

ELK1 = target: T2, ELK1 (Homo sapiens, UniProt P19419 1-428)
T2 sequence: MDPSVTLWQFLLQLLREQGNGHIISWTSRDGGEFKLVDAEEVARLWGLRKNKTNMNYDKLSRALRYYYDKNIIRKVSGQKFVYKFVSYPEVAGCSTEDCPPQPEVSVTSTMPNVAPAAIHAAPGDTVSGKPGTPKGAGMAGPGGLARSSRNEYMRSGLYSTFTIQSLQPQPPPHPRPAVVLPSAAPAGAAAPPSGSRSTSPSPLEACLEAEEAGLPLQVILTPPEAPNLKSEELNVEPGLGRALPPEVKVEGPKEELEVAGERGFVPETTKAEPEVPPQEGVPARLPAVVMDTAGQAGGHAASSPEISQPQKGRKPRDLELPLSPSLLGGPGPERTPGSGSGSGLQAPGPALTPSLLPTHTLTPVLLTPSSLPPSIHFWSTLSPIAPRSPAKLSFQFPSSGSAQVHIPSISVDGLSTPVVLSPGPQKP
In short: as §1

GABPA = target: T3, GABPA (Homo sapiens, UniProt Q06546 1-454)
T3 sequence: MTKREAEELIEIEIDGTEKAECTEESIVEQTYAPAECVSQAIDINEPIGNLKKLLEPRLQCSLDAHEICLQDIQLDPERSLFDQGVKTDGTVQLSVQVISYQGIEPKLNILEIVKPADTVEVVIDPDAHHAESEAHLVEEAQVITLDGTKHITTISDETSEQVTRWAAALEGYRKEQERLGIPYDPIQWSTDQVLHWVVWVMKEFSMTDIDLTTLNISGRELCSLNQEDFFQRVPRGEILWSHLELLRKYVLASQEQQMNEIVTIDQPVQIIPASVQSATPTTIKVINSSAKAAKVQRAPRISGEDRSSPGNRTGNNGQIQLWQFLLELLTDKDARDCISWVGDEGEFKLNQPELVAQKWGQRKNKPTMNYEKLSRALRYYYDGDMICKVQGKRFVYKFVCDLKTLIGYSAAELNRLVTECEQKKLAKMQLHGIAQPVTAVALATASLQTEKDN
In short: as §1

ERG = target: T4, ERG (Homo sapiens, UniProt P11308 1-479)
T4 sequence: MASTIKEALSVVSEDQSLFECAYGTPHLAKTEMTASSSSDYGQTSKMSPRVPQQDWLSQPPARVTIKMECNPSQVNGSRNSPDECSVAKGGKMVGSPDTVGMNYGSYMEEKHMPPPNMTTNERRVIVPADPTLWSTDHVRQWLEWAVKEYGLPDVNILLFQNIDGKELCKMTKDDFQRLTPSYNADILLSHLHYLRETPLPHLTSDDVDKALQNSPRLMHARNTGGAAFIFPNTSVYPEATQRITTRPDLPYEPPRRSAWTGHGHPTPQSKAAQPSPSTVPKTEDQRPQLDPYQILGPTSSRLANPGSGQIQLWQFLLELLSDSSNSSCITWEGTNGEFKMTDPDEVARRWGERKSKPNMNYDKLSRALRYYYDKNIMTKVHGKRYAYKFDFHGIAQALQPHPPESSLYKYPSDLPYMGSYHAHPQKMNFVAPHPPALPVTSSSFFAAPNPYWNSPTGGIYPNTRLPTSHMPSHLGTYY
In short: as §1

ELF1 = ELF1 (Homo sapiens, UniProt P32519 1-619)
Chain of ELF1 (P32519 whole entry): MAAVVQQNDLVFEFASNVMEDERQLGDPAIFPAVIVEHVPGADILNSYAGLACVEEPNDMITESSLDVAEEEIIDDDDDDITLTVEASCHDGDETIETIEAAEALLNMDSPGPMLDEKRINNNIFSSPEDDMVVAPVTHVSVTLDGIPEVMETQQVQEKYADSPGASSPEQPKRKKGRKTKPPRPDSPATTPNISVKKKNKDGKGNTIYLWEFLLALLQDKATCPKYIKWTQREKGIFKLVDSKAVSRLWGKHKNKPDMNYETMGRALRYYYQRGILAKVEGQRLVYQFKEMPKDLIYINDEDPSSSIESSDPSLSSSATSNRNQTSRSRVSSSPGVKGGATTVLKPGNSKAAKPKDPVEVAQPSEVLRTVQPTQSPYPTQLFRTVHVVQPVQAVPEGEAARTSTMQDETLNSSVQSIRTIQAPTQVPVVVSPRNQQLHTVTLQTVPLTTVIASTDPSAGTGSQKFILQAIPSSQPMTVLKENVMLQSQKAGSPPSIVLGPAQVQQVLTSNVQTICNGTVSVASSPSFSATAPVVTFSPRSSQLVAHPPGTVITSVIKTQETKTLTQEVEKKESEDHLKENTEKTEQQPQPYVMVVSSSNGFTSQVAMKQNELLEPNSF
In short: as §1

EHF = target: T5, EHF (Homo sapiens, UniProt Q9NZC4 1-300)
T5 sequence: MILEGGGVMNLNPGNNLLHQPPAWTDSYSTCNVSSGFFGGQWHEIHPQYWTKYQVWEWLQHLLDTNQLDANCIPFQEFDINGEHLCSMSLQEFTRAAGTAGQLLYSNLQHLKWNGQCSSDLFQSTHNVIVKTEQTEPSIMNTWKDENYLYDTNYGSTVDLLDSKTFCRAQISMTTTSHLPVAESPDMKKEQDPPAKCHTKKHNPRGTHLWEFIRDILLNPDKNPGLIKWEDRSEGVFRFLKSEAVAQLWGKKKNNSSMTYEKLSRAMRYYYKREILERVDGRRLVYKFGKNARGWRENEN
In short: as §1

SPI1 = SPI1 (Homo sapiens, UniProt P17947 1-270)
In short: as §1

SPIB = SPIB (Homo sapiens, UniProt Q01892 1-262)
Chain of SPIB (Q01892 whole entry): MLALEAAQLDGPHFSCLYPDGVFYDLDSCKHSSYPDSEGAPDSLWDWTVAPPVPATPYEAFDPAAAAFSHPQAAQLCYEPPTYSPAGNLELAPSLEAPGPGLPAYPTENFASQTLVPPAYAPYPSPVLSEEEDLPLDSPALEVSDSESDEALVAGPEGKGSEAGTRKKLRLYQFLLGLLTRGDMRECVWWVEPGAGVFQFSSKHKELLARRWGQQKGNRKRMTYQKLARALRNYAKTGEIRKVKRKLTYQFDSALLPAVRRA
In short: as §1

ELK3 = target: T6, ELK3 (Homo sapiens, UniProt P41970 1-407)
T6 sequence: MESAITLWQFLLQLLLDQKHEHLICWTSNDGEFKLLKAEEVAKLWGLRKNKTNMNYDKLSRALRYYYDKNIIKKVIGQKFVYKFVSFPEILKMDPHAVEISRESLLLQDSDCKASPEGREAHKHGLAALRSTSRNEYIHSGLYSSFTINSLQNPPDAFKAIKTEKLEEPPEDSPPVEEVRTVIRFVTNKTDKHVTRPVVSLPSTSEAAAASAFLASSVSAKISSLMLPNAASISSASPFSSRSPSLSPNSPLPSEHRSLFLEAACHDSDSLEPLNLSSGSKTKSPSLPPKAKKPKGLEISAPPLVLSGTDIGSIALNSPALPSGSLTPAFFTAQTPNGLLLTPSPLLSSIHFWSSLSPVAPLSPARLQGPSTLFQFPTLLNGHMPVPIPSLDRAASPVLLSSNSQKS
In short: as §1

In the case of TTGTCC, the binding signal (FLI1) is reported as 1.47 fold enrichment (6-mer frequency, TF over GST control), the binding signal (ELK1) is reported as 1.32 fold enrichment (6-mer frequency, TF over GST control) and the binding signal (GABPA) is reported as 1.41 fold enrichment (6-mer frequency, TF over GST control). For the same sequence, the binding signal (ERG) was 1.4 fold enrichment (6-mer frequency, TF over GST control), the binding signal (ELF1) was 1.3 fold enrichment (6-mer frequency, TF over GST control) and the binding signal (EHF) was 1.31 fold enrichment (6-mer frequency, TF over GST control). The binding signal (SPI1) was 1.17 fold enrichment (6-mer frequency, TF over GST control), the binding signal (SPIB) was 1.34 fold enrichment (6-mer frequency, TF over GST control) and the binding signal (ELK3) was 1.43 fold enrichment (6-mer frequency, TF over GST control).
